PAFAH1B2 FP inh: PAFAH1B2 enzyme inhibitors, primary screen, biochemical, fluorescence polarization, human; Platelet-activating factor acetylhydrolase IB subunit alpha2 (Homo sapiens), P68402; recombinant PAFAH1B2, FP-rhodamine activity probe; inhibition, % at 3.39 µM; actives 1.2% (n = 340,000); AID 492953, 2010;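 active means inhibition above the mean of all tested compounds plus 3 SD, cut at about 24% in these data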
pPAFAH FP inh: pPAFAH enzyme inhibitors, primary screen, biochemical, fluorescence polarization, human | AID 463082, 2010 | Platelet-activating factor acetylhydrolase (Homo sapiens), Q13093 | inhibition, % at 3.39 µM | recombinant pPAFAH, FP-rhodamine probe fluorescence polarization | actives 1.5% (n = 330,000);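 active means inhibition above the mean inhibition across the screen plus 3 SD, cut at about 25% in these data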;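 further: inhibitors block binding of the rhodamine activity-based probe so polarization drops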
Target sequence (Q13093 whole entry, looked up): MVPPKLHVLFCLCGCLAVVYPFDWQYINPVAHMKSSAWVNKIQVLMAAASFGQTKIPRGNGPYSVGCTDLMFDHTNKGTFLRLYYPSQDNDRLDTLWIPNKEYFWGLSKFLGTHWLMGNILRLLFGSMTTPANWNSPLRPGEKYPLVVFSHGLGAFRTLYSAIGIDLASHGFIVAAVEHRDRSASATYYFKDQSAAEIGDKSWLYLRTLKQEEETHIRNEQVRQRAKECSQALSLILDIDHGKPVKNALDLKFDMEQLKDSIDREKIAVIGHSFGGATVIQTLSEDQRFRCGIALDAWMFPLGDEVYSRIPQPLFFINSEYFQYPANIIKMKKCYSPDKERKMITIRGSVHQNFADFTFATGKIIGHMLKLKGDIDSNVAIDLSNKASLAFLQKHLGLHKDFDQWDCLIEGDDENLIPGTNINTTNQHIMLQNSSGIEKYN
PAFAH1B3 inh: PAFAH1B3 enzyme inhibitors, primary screen, biochemical, fluorescence polarization, human; recombinant PAFAH1B3, FP-rhodamine probe; Platelet-activating factor acetylhydrolase IB subunit alpha1 (Homo sapiens), Q15102; AID 492972, 2010; inhibition, % at 3.39 µM; actives 0.28% (n = 340,000);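 active means inhibition above the screen-wide average of all tested compounds plus 3 SD, cut at about 25% in these data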
PAFAH2 inh: PAFAH2 enzyme inhibitors, primary screen, biochemical, fluorescence polarization, human | actives 0.99% (n = 340,000) | recombinant PAFAH2, FP-rhodamine activity probe | inhibition, % at 3.39 µM | Platelet-activating factor acetylhydrolase 2, cytoplasmic (Homo sapiens), Q99487;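 active means inhibition above the mean over all tested compounds plus 3 SD, cut at about 30% in these data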;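 further: inhibitors block probe labeling of enzyme so polarization drops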
E coli Lon inh: inhibitors of E. coli Lon protease, primary screen, biochemical, fluorescence polarization; purified E. coli Lon protease; AID 602123, 2011; inhibition, % at 7.94 µM; actives 0.42% (n = 360,000); P0A9M0; in the data active means inhibition above about 13%, passing the limit was not always enough
Rin1-Abl PPI inh: inhibitors of Rin1-Abl protein binding, primary screen, biochemical, TR-FRET; actives 0.4% (n = 360,000); inhibition, % at 7.35 µM; in the data active means inhibition above about 5%, passing the limit was not always enough
Hits are given with their value; . = inactive; / = no result shown. Compounds with a hit are over-represented: about 3.1% of the library has one in this group of screens.

SMILES	PAFAH1B2 FP inh	pPAFAH FP inh	PAFAH1B3 inh	PAFAH2 inh	E coli Lon inh	Rin1-Abl PPI inh
Nc1nnc(CC(=O)N/N=C/c2cc([N+](=O)[O-])cc(Br)c2O)s1	25	28	.	.	.	.
O=C(COC(=O)c1cc(Cl)nc(Cl)c1)NCCc1ccc(F)cc1	.	.	.	.	.	.
COc1cc2c(cc1OC)-c1cc(Nc3ccccc3)nc(=O)n1CC2	.	.	.	.	.	.
CCc1ccc(C2CC(c3ccc(F)cc3)Nc3nc(N)nn32)cc1 (stereo unspecified)	.	.	.	.	.	.
CCOC(=O)C1CCN(C(=O)Nc2ccc3nc(-c4ccco4)c(-c4ccco4)nc3c2)CC1	.	60	.	.	.	.
O=C(NNC(=O)c1ccccc1O)c1cc2ccccc2o1	.	26	.	.	.	.
Cc1ccc(NS(=O)(=O)c2ccc(CCC(=O)O)cc2)cc1	.	34	.	.	.	.
CCCCC1=CC2=CC(=O)C(C)(OC(=O)c3ccco3)C(=O)C2=CO1 (stereo unspecified)	/	48.5	/	/	/	/
O=C(CSC1=NS(=O)(=O)c2cc(Cl)ccc2N1)NCc1ccccc1	.	.	.	.	.	.
Cc1cc(C)cc(N(CC(=O)Nc2ccc(C(F)(F)F)cc2)S(=O)(=O)c2c(C)[nH]c(=O)[nH]c2=O)c1	.	28	.	.	.	.
CCOC(=O)CC1(NC(=O)c2cc(COc3cccc(OC)c3)on2)CCCCC1	.	.	.	.	.	.
Cc1occc1C(=O)O/N=C(\N)c1ccc(Cl)cc1	34	.	.	.	.	.
CC(=O)Nc1ccc(Nc2nc3ccccc3nc2NS(=O)(=O)c2ccc(Cl)c([N+](=O)[O-])c2)cc1	.	/	31	52	.	.
COc1ccccc1NS(=O)(=O)c1cccc(C(=O)N/N=C/c2ccc([N+](=O)[O-])o2)c1	.	/	.	.	.	.
O=c1c2cc(-c3ccccc3)sc2ncn1/N=C/c1ccco1	.	26	.	.	.	.
O=C1C=CC(=O)N1c1cccc(-c2ccccc2)c1	.	27	.	.	.	.
CCOc1ccc(-n2cc(-c3ccccc3)c3c(=S)nc[nH]c32)cc1	.	28	.	.	.	.
COc1cc(C(=O)OCC(=O)Nc2cc(-c3cc(C)c(C)cc3C)nn2-c2ccccc2)cc(OC)c1OC	.	.	.	.	.	.
O=C(CNC(=S)N(CCCN1CCOCC1)Cc1cccs1)NCCCN1CCOCC1	.	.	.	.	.	.
CCCCOc1ccc(SCCCN2CCOCC2)cc1	.	/	.	.	.	.
O=C(CCC(=O)Nc1nnc(C2CCCCC2)s1)NCc1ccc(F)cc1	.	.	.	.	.	.
Cc1ccc(SCCNC(=O)c2ccc(C)c(S(=O)(=O)Nc3cccc(C)c3)c2)cc1	.	30	.	.	.	.
O=C(O)c1c[nH]c2ccc([N+](=O)[O-])cc2c1=O	.	/	.	.	.	.
O=C(O)CCCN1C(=O)C2C3CC(C2C1=O)C1C(c2ccccc2)c2sc(=O)[nH]c2SC31 (stereo unspecified)	81	.	.	.	.	.
CCSC(=O)NC12CC3CC(CC(C3)C1)C2	.	.	.	.	.	.
SMILES	PAFAH1B2 FP inh	pPAFAH FP inh	PAFAH1B3 inh	PAFAH2 inh	E coli Lon inh	Rin1-Abl PPI inh
O=C(O)CCc1ccc(-c2cccs2)n1Cc1ccco1	.	.	.	.	.	.
Cc1cc(C)n(C(=O)CCCn2cc([N+](=O)[O-])cn2)n1	.	.	.	.	.	.
CN1N=C(C(=O)N=c2sc3ccccc3n2C)CCC1=O	.	/	.	.	.	.
CC(=O)N1CCOCC1c1cc(C(=O)Nc2ccccc2)no1 (stereo unspecified)	/	/	/	/	.	.
S=c1[nH]c(-c2ccc(Br)cc2)cn1CCc1ccccc1	.	.	.	.	.	.
CCOc1ccc(C(=O)NCC(=O)NNC(=O)CN(C)S(=O)(=O)c2ccc(Cl)cc2)cc1	.	.	.	.	.	.
Cc1nc2ccc(NC(=O)N3CCCCC3)cc2nc1C	.	.	.	.	.	.
Nc1ccc(O)c(C(=O)O)c1	/	49	/	/	/	/
CCNC(=S)NNC(=O)c1cc(-c2cccc(C)c2)nc2ccccc12	32	.	.	.	.	.
CC(C(=O)O)N1C(=O)C2C3CC(C2C1=O)C1C(c2ccccc2)c2sc(=O)[nH]c2SC31 (stereo unspecified)	55	.	.	.	.	.
CCCCc1ccc(NC(=O)CSC2=NN3CCCC(=O)N=C3S2)cc1	.	.	.	.	.	.
Cc1nc2cc(Cl)ccc2n1-c1ccccc1	.	25	.	.	.	.
CCOC(=O)[C@H]1[C@H]2COc3ccccc3[C@@H]2N2C(=O)[C@@H](CO)NC(=O)[C@@]12C	.	.	.	.	.	.
Cc1ccccc1Nc1nc(Cl)nc(NC(C)(C)C)n1	/	/	/	/	.	.
Cc1ccccc1C1CC(=O)Oc2cc(O)ccc21 (stereo unspecified)	34	32	41	40	.	.
CCC(NC(=O)c1cc(COc2cncc(Cl)c2)on1)c1ccc(C)cc1 (stereo unspecified)	28	.	.	.	.	.
O=c1c(Cc2ccc(Cl)cc2Cl)c(O)ccn1Cc1ccc(Cl)cc1	28	.	.	.	.	.
COC(=O)CCCC1=CC2=CC(=O)C(C)(OC(=O)c3cnc4ccccc4n3)C(=O)C2=CO1 (stereo unspecified)	/	31.6	/	/	/	/
COc1ccc2ccc3c(c2c1)N=C[C@]1(O3)N(C)c2ccccc2C1(C)C	.	33	.	.	.	.
CC(C)[C@H](NC(=O)c1ccccc1)C(=O)NC1=NCCS1	.	.	.	.	.	.
S=C(NCCc1ccccc1)N1CCC2CC1c1cc(-c3ccc4c(c3)OCO4)ccc12 (stereo unspecified)	/	/	/	/	.	.
S=C(Nc1ccc(Oc2ccccc2)cc1)N1CCOCC1	93	.	115	127	.	.
CCOC(=O)C1CCN(C(=O)Nc2ccc3c(c2)nc(C)n3C)CC1	.	.	.	.	.	.
O=C(O)c1ccc(Cl)c(S(=O)(=O)Nc2ccc(OCc3ccccc3)cc2)c1	26	.	.	.	.	.
CCN1C(=O)[C@H]2[C@@H](c3ccc(-c4cccc(Cl)c4)cc3)N[C@@](C)(C(=O)OC)[C@H]2C1=O	.	34	.	.	.	.

From PubChem
